From PubChem BioAssay AID651821 (The Scripps Research Institute Molecular Screening Center, 2012) come the findings set out here.

In all, about 370,000 compounds went through this assay and about 4,700 (1.3%) were called active. The full list was thinned out, with actives kept by preference. Unmarked numbers belong to inactive results.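 Rule for the calls: active = inhibition above the plate cutoff, the mean of all test compounds on that plate plus 3 SD (cut at about 35% in these data); inactive = the rest.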

The test in a line: small molecules binding CAG repeat RNA – biochemical, fluorescence, primary screen (AID 651821).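 Note: 0% = DMSO alone and 100% = 100 µM mitoxantrone as full dye displacement; higher means more dye released from RNA so lower well fluorescence.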 The note with it: r(CAG) RNA repeat, TO-PRO-1 dye displacement fluorescence; at 3 µM; hits give high values.
As usually defined, the inhibition is the relative decrease from the control value, in per cent. With `COC(=O)C(Cc1c[nH]c2ccccc12)NC(=O)CCNC(=O)c1ccco1` (centres undefined), the inhibition is 2%.

As to `Cc1cc(C(=O)NN=C/C=C/c2ccco2)n[nH]1`, the inhibition was 12%.

As for `COc1ccc(C#CCNCc2ccc(OC)cc2OC)cc1`, the inhibition is 7.62%.

`COC(=O)[C@]12C[C@H](CC(=O)NCCCCc3ccccc3)C(=O)N(Cc3ccc4c(c3)OCO4)C1=C[C@H](C(C)(C)C)O[C@@H]2C`: the inhibition is 9.49%.

`COc1ccc(-n2c(SCC(=O)Nc3ccccc3-c3ccccc3)nnc2-c2cccnc2)cc1`: the inhibition was 0.96%.

On to `COc1ccc(Cl)cc1C=CC=Nc1ccc(S(N)(=O)=O)cc1`, for which the inhibition was 14.6%.

`O=C(NC1CCCCC1)C(c1cc2ccccc2o1)n1c(=O)c(-c2ccco2)nc2ccccc21` (centres undefined): the inhibition was 24.4%.

As for `CCc1ccc(NC(=O)CCNS(=O)(=O)c2cccs2)cc1`, the inhibition is -0.02%.

As for `Cc1cc(C)c(C#N)c(SCc2ccc3c(c2)OCO3)n1`, the inhibition was 4%.

Consider `Cc1cc2nc(-c3ccc(F)cc3)c(Cc3ccsc3)n2c(C)c1Br`, for which the inhibition was 5.76%.

Turning to `C[C@@H]1CN([C@H](C)CO)S(=O)(=O)c2ccc(C#C[C@@H](C)O)cc2O[C@@H]1CN(C)Cc1ccc(-c2ccccc2)cc1`, the inhibition was 4.36%.

For `COc1ccccc1-c1ccc([C@@H]2C[C@H]3[C@H](CON3C)CN2S(=O)(=O)c2cc(Cl)cc(Cl)c2)cc1`, the inhibition is 5.7%.

Regarding `O=c1ccc2c(-c3ccccc3S(=O)(=O)O)c3ccc(O)c(O)c3oc-2c1O`, the inhibition is 66.8% (active).

As for `O=C(COc1ccc([N+](=O)[O-])cc1)Nc1cccc(C(=O)Nc2ccccc2C(=O)O)c1`, the inhibition is 77.5% (active).

Consider `Cc1ccc(NC(=S)NNC(=O)CSc2nnc(SCc3ccccc3Cl)s2)cc1`, for which the inhibition was 47.2% (active).

Turning to `CCSc1nsc(NC(=O)Nc2cccc(C(C)=O)c2)n1`, the inhibition is 62.7% (active).

As for `Nn1c(SCC(=O)Nc2cccc3ccccc23)nnc1-c1cc(-c2ccc(F)cc2)n[nH]1`, the inhibition is 9.39%.

Turning to `COc1ccc(-n2c(COc3ccccc3)nnc2SCC(=O)Nc2ccc3c(c2)OCO3)cc1`, the inhibition is 3.35%.

In the case of `Cc1c(NC(=O)Nc2cccc([N+](=O)[O-])c2)c(=O)n(-c2ccccc2)n1C`, the inhibition is -1.07%.

In the case of `Cc1ccc(C2NC(C(=O)O)CS2)cc1` (centres undefined), the inhibition was 0.84%.

For `O=C(COc1ccc2c(C(F)(F)F)cc(=O)oc2c1)Nc1ccc2c(c1)OCCO2`, the inhibition is 4.46%.

Regarding `CCN(CC(=O)Nc1c(F)cccc1F)C(=O)CN1c2cccc3cccc(c23)S1(=O)=O`, the inhibition was -4.19%.

`Cc1cc(NC(=O)COC(=O)/C=C/c2ccc(C)o2)no1`: the inhibition was -0.62%.

For `O=C(CSc1nnc(COc2ccccc2)n1-c1ccc(Cl)cc1)Nc1ccc2c(c1)OCO2`, the inhibition is 5.42%.

With `O=S1(=O)c2ccc(Br)cc2OC[C@@H](Cc2ccccc2)N1Cc1cn(Cc2ccco2)nn1`, the inhibition was 4.58%.

Regarding `Cc1nnc(SC(C(=O)Nc2cc(Cl)cc(Cl)c2)c2ccccc2)[nH]c1=O` (centres undefined), the inhibition is 80.2% (active).

Consider `COc1ccc(S(=O)(=O)NC(C)c2ccccc2)cc1C(=O)N1CCCCC1` (centres undefined), for which the inhibition is -7.44%.

In the case of `COc1ccc(-c2ccc3c(n2)CCCN3S(=O)(=O)c2ccc(C)cc2)cc1`, the inhibition is 4.71%.

For `CCCc1ccc(OCC(=O)NNC(=S)NC(=O)c2ccco2)cc1`, the inhibition is 36.2% (active).

As for `CCCCN1CCN(C(=O)c2ccc3c(c2)NC(=O)C(C)(C)O3)CC1`, the inhibition was -0.58%.

Regarding `Cc1ccccc1CS(=O)(=O)Cc1ccc(C(=O)Nc2ccc(Cl)cc2)o1`, the inhibition was 6.61%.

As to `CC(C)(C)c1ccc(S(=O)(=O)NC(=O)C2(C)CCN2C(=O)CC2CC2)cc1` (centres undefined), the inhibition was 5.41%.

For the compound `Cc1ccc(NC(=O)N2CCC(c3nc4c(nnn4Cc4c(F)cccc4Cl)c(=O)[nH]3)CC2)cc1`, the inhibition was 3.25%.

On to `CCN(CC(=O)Nc1cc(Cl)ccc1C)C(=O)Cn1c(=O)cnc2ccccc21`, for which the inhibition is -5.99%.

Regarding `COC(=O)c1cc(S(=O)(=O)N2CCN(C(=O)C3CCCO3)CC2)cn1C` (centres undefined), the inhibition was 1.73%.

For the compound `CC(=O)Nc1ccc(C(=O)CSc2nc3ccc(C)cc3[nH]2)cc1`, the inhibition is 14.5%.

`N[C@@H](Cc1ccccc1)C(=O)N1CCC[C@@H]1C(=O)N1CCC2CCN(S(=O)(=O)c3ccccc3)CC21` (some centres undefined): the inhibition was 0.99%.

`C/C(CC(=O)Nc1cccc(C(F)(F)F)c1)=N\NC(=O)C(=O)NCC(C)C`: the inhibition was -2.81%.

Regarding `O=C(C(=O)N1CCC(CNC(=O)c2cccnc2Cl)CC1)c1cccs1`, the inhibition was 2.4%.

Take `O=C(O)C(=Cc1ccccc1[N+](=O)[O-])c1ccccc1`: the inhibition is -2.74%.

As for `CN(C)Cc1ccc(F)cc1Sc1cc(Cl)ccc1Cl`, the inhibition was -7.65%.

With `CC(Oc1ccc2c(-c3ccccc3)cc(=O)oc2c1)C(=O)NC(Cc1c[nH]c2ccccc12)C(=O)O` (centres undefined), the inhibition was 42.8% (active).

As to `O=C(Nc1ccc2ccccc2c1)Nc1ccc2snnc2c1`, the inhibition was 47.6% (active).

With `CCOc1cc(/C=C2/N=C(c3ccc(C(C)(C)C)cc3)OC2=O)cc(Cl)c1OS(C)(=O)=O`, the inhibition is 67% (active).

With `COc1ccc(S(=O)(=O)N(CC(=O)N/N=C/c2ccc(C(=O)O)cc2)Cc2ccccc2)cc1OC`, the inhibition is 25.2%.

On to `O=C(CCC1CCN(C(=O)c2cccc(Cl)c2F)CC1)Nc1ccccc1`, for which the inhibition was -5.06%.

Regarding `O=C1Nc2cc(C(=O)N3CCN(c4ccc(F)cc4)CC3)ccc2NC1CSCc1cccc(F)c1` (centres undefined), the inhibition is 14.7%.

`COc1ccc(CSc2nnc(SCC(=O)Nc3ccccc3C(F)(F)F)s2)cc1`: the inhibition was 0.71%.

For the compound `COC(=O)[C@]12C[C@H](CC(=O)N3CCOCC3)C(=O)N(Cc3ccc(Cl)cc3Cl)C1=C[C@H](COCc1ccccc1)O[C@@H]2C`, the inhibition was 4.28%.

Turning to `O=C(N/N=C/c1cc(Cl)cc([N+](=O)[O-])c1O)C(O)(c1ccccc1)c1ccccc1`, the inhibition is 75.8% (active).

Turning to `CC(=O)N(c1ccc2oc(=O)sc2c1)S(=O)(=O)c1ccc(C)cc1`, the inhibition was 42.4% (active).

`CC(C)CNc1cccc2c1S(=O)(=O)N(Cc1cn(Cc3ccccc3C(F)(F)F)nn1)Cc1ccccc1O2`: the inhibition is 7.51%.

Turning to `COc1cc(NC(=O)C2=CC(c3ccco3)=NS(=O)(=O)N2C)cc(OC)c1OC`, the inhibition was 1.85%.

Turning to `COc1ccc(Cn2cc(CN3[C@@H](CC(C)C)COc4cc(Br)ccc4S3(=O)=O)nn2)cc1`, the inhibition is 2.72%.

On to `COC(=O)c1c(NC(=O)C2CC(C)=C(C)CC2C(=O)O)sc2c1CCCCC2` (centres undefined), for which the inhibition was 53.5% (active).

Regarding `Cc1ccc(S(=O)(=O)N2C[C@H]3C(=O)C[C@@H](c4cccc5ccccc45)N(S(=O)(=O)c4ccc(C)cc4)[C@H]3C[C@H]2c2ccc(Cl)cc2)cc1`, the inhibition is 13.6%.

As to `CN(C)c1ccc(NC(=O)NC2CCCCN(Cc3ccc(Cl)cc3)C2=O)cc1` (centres undefined), the inhibition was 5.29%.

Consider `O=C(Cc1ccccc1)Nc1ccc(C(=O)Nc2ccccc2C(=O)O)cc1`, for which the inhibition is 50.2% (active).

`COC(=O)[C@]12C[C@H](CC(=O)NCc3ccc(C)o3)C(=O)N(CCC3=CCCCC3)C1=C[C@H](C(C)(C)C)O[C@@H]2C`: the inhibition was 0.73%.

As to `O=C(NC1CCCC1)C1CSCCS(=O)(=O)N1Cc1ccccc1` (centres undefined), the inhibition is 4%.

For the compound `CCc1cccc(C)c1N(C(=O)Cn1c(CO)nc2ccccc21)C(C)COC` (centres undefined), the inhibition was -9.89%.

As for `Cc1ccccc1NC(=O)Cn1nnc(-c2ccccc2F)n1`, the inhibition is 0.27%.

Take `COC(=O)[C@]12C[C@H](CC(=O)N3CCN(C(=O)C4CC4)CC3)C(=O)N(Cc3ccc4c(c3)OCO4)C1=C[C@H](C(C)(C)C)O[C@@H]2C`: the inhibition is 1.7%.

Consider `Cn1c(SCC(=O)Nc2nccs2)nnc1-c1cccnc1`, for which the inhibition was 3.4%.

With `O=C1Nc2ccccc2C1=NN=Cc1ccco1`, the inhibition was 3.21%.

For the compound `CCOC(=O)c1oc2c(CN3CCN(C)CC3)c(O)ccc2c(=O)c1-c1ccc(Br)cc1`, the inhibition is -3.79%.

With `COC(=O)c1ccc(COc2ccc(/C=C/C(=O)c3ccc(OC)c(CSCC(=O)O)c3)cc2OC)cc1`, the inhibition was 43.7% (active).

As for `O=C(Nc1cccc(F)c1)N1C2CCC1CC(O)(c1cccnc1)C2` (centres undefined), the inhibition was -2.98%.

Take `O=C(Nc1ccc(S(=O)(=O)Nc2nccs2)cc1)c1cc(-c2ccncc2)nc2ccccc12`: the inhibition was 47.9% (active).

As to `COc1ccc(-c2cc(=O)oc3cc(OC(C)C(=O)NCC4CCC(C(=O)O)CC4)ccc23)cc1` (centres undefined), the inhibition was 8.77%.

Regarding `COCc1cc(C(C)=O)ccc1OC`, the inhibition is 3.9%.

Turning to `O=C(CSc1nnc(SCc2ccc(Cl)cc2)s1)N/N=C/c1ccccc1Cl`, the inhibition is 5.04%.

Take `CC(=O)NC(c1ccccc1)c1nc(-c2cccc(C(C)C)c2)cs1` (centres undefined): the inhibition was 0.86%.

Take `O=C(N1CCOCC1)N1CC[C@H]2[C@H](CCCN2Cc2ccc(F)cc2)C1`: the inhibition was -0.35%.

Regarding `COC(=O)[C@]12CCCCC=C1N(Cc1ccc(Cl)cc1Cl)C(=O)[C@H](CC(=O)NCc1cccc3ccccc13)C2`, the inhibition is 12.9%.

For `Cc1c(Cl)c([N+](=O)[O-])nn1Cc1ccc(C(=O)N/N=C\c2cc(Cl)ccc2O)o1`, the inhibition is 7.06%.

Take `CCN(CC)C(=O)CSC(Nc1cccc(F)c1)=C(C#N)C#N`: the inhibition was 56.7% (active).

Regarding `O=C(N/N=C/c1cccnc1)c1cc2ccccc2cc1O`, the inhibition was 46.1% (active).

`COc1ccc(SSc2ccc(OC)cc2C(=O)O)c(C(=O)O)c1`: the inhibition is 2.51%.

For the compound `O=C(Nc1ccccc1)Nc1nnc(COc2ccccc2F)s1`, the inhibition is 56.5% (active).

On to `CC(=O)Nc1ccc(OC[C@@H](O)CN2CCC(C(O)(c3ccccc3)c3ccccc3)CC2)cc1`, for which the inhibition is -1%.

As for `O=C(N/N=C/c1c(Cl)[nH]c2ccccc12)c1sc2ccccc2c1Cl`, the inhibition was 35.6% (active).

On to `COc1ccc(C(N)c2csc(NC(=O)Nc3cccc(C(F)(F)F)c3)n2)cc1` (centres undefined), for which the inhibition was 49.1% (active).

For the compound `CCC(=O)Nc1ccc2c(c1)C(=O)N(C)[C@@H]1CC[C@@H](CC(=O)NCCc3ccccc3)O[C@H]1CO2`, the inhibition is 0.85%.
